Laboratory results taken from article PMC7862700, “An all-to-all approach to the identification of sequence-specific readers for epigenetic DNA modifications on cytosine”.

What was measured:
Test in all cases: DAPPL (digital affinity profiling via proximity ligation, sequencing); 10 mM Tris-HCl pH 7.5, 50 mM NaCl, 1 mM DTT, 4% glycerol, room temperature, 30 min; GST-TFs on glutathione beads, 16-mer random dsDNA library, 0.1% formaldehyde crosslink after washing; high values mean tight binding
Details in all cases: protein: recombinant; tags: N-terminal GST; dsDNA, one strand shown
[1] = biological target: T1, ERF (Homo sapiens, UniProt P50548 1-548)
T1 sequence: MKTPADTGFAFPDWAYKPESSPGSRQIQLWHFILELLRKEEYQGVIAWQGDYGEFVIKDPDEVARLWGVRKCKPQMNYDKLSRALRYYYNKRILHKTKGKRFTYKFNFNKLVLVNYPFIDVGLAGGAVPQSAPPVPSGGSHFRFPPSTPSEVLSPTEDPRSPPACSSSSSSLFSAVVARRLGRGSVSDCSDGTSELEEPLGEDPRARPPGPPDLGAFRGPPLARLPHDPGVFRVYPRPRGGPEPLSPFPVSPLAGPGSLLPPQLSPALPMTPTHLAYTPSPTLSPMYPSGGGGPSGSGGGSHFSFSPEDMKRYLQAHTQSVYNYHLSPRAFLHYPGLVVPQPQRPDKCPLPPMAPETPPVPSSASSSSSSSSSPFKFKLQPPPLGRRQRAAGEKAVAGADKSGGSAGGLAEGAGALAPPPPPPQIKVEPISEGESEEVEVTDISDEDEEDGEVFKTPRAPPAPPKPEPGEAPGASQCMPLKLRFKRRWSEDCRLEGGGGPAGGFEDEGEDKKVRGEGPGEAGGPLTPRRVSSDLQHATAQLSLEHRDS
In short: (§1)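 Yeast served to express human transcription factors as GST fusions, which were then captured on glutathione beads and labelled with DNA barcodes. Pooled with a tag-only sample, they were incubated with 200 nmole of a 16-mer random double-stranded DNA library for 30 min at room temperature in Tris/NaCl/DTT/glycerol buffer, washed, crosslinked with 0.1% formaldehyde, ligated by proximity, amplified by PCR and sequenced. Dividing each hexamer's read frequency for a factor by its frequency for the tag-only sample gives the binding signal.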

[2] = biological target: T2, ETV3L (Homo sapiens, UniProt Q6ZN32 1-361)
T2 sequence: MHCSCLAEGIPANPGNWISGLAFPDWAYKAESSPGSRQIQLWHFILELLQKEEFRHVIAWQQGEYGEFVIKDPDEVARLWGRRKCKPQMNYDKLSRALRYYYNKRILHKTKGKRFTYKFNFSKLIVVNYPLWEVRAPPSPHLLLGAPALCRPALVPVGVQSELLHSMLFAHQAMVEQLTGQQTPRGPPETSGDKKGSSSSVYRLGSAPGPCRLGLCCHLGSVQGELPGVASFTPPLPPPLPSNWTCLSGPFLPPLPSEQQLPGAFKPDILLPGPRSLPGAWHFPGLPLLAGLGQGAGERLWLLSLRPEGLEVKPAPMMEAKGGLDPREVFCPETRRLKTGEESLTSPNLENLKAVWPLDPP
In short: as §1

[3] = biological target: T3, ETS2 (Homo sapiens, UniProt P15036 1-469)
T3 sequence: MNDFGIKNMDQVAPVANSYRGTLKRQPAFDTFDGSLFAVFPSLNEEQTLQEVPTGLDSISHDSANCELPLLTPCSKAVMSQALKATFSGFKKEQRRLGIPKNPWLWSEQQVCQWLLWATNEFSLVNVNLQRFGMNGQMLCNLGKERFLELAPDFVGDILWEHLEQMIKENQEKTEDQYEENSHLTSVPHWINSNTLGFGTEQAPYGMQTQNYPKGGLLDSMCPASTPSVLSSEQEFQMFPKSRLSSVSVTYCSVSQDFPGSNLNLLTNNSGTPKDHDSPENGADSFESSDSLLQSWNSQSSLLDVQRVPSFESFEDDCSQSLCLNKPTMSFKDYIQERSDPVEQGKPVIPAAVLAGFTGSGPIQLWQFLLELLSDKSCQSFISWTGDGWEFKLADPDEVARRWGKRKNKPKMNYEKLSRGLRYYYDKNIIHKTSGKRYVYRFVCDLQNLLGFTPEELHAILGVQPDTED
In short: as §1

[4] = biological target: T4, SPDEF (Homo sapiens, UniProt O95238 1-335)
T4 sequence: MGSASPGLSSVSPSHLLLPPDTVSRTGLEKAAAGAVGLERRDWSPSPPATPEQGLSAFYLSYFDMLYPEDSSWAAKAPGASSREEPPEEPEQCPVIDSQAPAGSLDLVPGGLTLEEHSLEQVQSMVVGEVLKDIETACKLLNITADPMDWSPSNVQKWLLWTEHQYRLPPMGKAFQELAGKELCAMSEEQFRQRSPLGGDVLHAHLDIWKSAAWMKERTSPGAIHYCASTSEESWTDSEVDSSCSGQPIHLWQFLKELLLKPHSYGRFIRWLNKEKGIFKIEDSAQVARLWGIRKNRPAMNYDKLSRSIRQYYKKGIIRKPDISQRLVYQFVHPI
In short: as §1

[5] = biological target: T5, ETV7 (Homo sapiens, UniProt Q9Y603 1-341)
T5 sequence: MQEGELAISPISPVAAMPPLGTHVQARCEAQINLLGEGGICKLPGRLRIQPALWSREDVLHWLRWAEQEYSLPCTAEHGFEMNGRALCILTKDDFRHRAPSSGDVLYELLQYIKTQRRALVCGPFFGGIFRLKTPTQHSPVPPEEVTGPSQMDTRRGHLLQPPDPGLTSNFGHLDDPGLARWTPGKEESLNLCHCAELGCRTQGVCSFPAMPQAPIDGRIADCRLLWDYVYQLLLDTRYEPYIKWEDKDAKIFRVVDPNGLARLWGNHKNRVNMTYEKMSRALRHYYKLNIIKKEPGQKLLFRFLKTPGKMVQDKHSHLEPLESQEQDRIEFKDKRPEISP
In short: as §1

[6] = biological target: T6, ELF5 (Homo sapiens, UniProt Q9UKW6-2 1-255)
T6 sequence: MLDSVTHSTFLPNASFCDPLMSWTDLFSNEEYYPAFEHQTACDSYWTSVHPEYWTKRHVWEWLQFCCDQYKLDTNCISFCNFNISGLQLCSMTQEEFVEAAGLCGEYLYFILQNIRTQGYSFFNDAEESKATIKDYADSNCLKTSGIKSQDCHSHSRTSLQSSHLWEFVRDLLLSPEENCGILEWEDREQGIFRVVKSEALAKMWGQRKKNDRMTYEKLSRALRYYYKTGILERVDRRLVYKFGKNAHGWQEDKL
In short: as §1

[7] = biological target: T7, ETV3 (Homo sapiens, UniProt P41162-2 1-143)
T7 sequence: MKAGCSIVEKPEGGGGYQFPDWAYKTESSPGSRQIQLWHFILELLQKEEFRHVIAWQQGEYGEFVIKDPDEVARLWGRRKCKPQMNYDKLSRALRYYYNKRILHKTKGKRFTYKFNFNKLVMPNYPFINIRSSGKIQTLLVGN
In short: as §1

[8] = biological target: ETV6 (Homo sapiens, UniProt P41212 1-452)
In short: as §1

ETV6, sequence (P41212 whole entry): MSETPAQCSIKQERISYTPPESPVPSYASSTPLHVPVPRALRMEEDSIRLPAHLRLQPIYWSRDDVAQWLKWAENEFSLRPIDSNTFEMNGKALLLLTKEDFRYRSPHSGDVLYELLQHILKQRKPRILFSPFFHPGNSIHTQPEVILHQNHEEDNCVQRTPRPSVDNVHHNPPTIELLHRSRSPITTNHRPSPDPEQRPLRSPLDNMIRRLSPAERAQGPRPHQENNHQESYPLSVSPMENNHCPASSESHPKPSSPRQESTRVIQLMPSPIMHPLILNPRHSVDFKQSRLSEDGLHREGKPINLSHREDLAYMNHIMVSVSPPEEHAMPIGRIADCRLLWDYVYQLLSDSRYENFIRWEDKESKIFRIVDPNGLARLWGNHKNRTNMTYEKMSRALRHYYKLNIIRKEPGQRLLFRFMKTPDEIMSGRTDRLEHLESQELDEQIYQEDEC

Sequence | binding signal [1] | binding signal [2] | binding signal [3] | binding signal [4] | binding signal [5] | binding signal [6] | binding signal [7] | binding signal [8]
CCTCTG | 1.65 fold enrichment (6-mer frequency, TF over GST control) | 1.36 fold enrichment (6-mer frequency, TF over GST control) | 1.42 fold enrichment (6-mer frequency, TF over GST control) | 1.54 fold enrichment (6-mer frequency, TF over GST control) | 1.79 fold enrichment (6-mer frequency, TF over GST control) | 1.5 fold enrichment (6-mer frequency, TF over GST control) | 1.64 fold enrichment (6-mer frequency, TF over GST control) | 1.39 fold enrichment (6-mer frequency, TF over GST control)
TCTGTC | 1.31 fold enrichment (6-mer frequency, TF over GST control) | 1.19 fold enrichment (6-mer frequency, TF over GST control) | 1.23 fold enrichment (6-mer frequency, TF over GST control) | 1.15 fold enrichment (6-mer frequency, TF over GST control) | 1.14 fold enrichment (6-mer frequency, TF over GST control) | 1.16 fold enrichment (6-mer frequency, TF over GST control) | 1.05 fold enrichment (6-mer frequency, TF over GST control) | 1.23 fold enrichment (6-mer frequency, TF over GST control)
ACGCTG | 1.21 fold enrichment (6-mer frequency, TF over GST control) | 1.15 fold enrichment (6-mer frequency, TF over GST control) | 1.06 fold enrichment (6-mer frequency, TF over GST control) | 1.24 fold enrichment (6-mer frequency, TF over GST control) | 1.16 fold enrichment (6-mer frequency, TF over GST control) | 1.09 fold enrichment (6-mer frequency, TF over GST control) | 1.26 fold enrichment (6-mer frequency, TF over GST control) | 1.09 fold enrichment (6-mer frequency, TF over GST control)
CGTCCC | 1.35 fold enrichment (6-mer frequency, TF over GST control) | 1.3 fold enrichment (6-mer frequency, TF over GST control) | 1.38 fold enrichment (6-mer frequency, TF over GST control) | 1.35 fold enrichment (6-mer frequency, TF over GST control) | 1.22 fold enrichment (6-mer frequency, TF over GST control) | 1.31 fold enrichment (6-mer frequency, TF over GST control) | 1.41 fold enrichment (6-mer frequency, TF over GST control) | 1.32 fold enrichment (6-mer frequency, TF over GST control)
GTTTAC | 1.12 fold enrichment (6-mer frequency, TF over GST control) | 1.12 fold enrichment (6-mer frequency, TF over GST control) | 1.13 fold enrichment (6-mer frequency, TF over GST control) | 1.12 fold enrichment (6-mer frequency, TF over GST control) | 1.22 fold enrichment (6-mer frequency, TF over GST control) | 1.13 fold enrichment (6-mer frequency, TF over GST control) | 1.07 fold enrichment (6-mer frequency, TF over GST control) | 1.19 fold enrichment (6-mer frequency, TF over GST control)
ACTGAC | 1.18 fold enrichment (6-mer frequency, TF over GST control) | 1.19 fold enrichment (6-mer frequency, TF over GST control) | 1.32 fold enrichment (6-mer frequency, TF over GST control) | 1.18 fold enrichment (6-mer frequency, TF over GST control) | 1.26 fold enrichment (6-mer frequency, TF over GST control) | 1.21 fold enrichment (6-mer frequency, TF over GST control) | 1.21 fold enrichment (6-mer frequency, TF over GST control) | 1.19 fold enrichment (6-mer frequency, TF over GST control)
TGCCAT | 1.17 fold enrichment (6-mer frequency, TF over GST control) | 1.09 fold enrichment (6-mer frequency, TF over GST control) | 1.05 fold enrichment (6-mer frequency, TF over GST control) | 1.19 fold enrichment (6-mer frequency, TF over GST control) | 1.09 fold enrichment (6-mer frequency, TF over GST control) | 1.08 fold enrichment (6-mer frequency, TF over GST control) | 1.2 fold enrichment (6-mer frequency, TF over GST control) | 1.1 fold enrichment (6-mer frequency, TF over GST control)
CACTGT | 1.16 fold enrichment (6-mer frequency, TF over GST control) | 1.09 fold enrichment (6-mer frequency, TF over GST control) | 1.13 fold enrichment (6-mer frequency, TF over GST control) | 1.11 fold enrichment (6-mer frequency, TF over GST control) | 1.13 fold enrichment (6-mer frequency, TF over GST control) | 1.12 fold enrichment (6-mer frequency, TF over GST control) | 1.12 fold enrichment (6-mer frequency, TF over GST control) | 1.05 fold enrichment (6-mer frequency, TF over GST control)
TTCCAG | 1.09 fold enrichment (6-mer frequency, TF over GST control) | 1.09 fold enrichment (6-mer frequency, TF over GST control) | 1.12 fold enrichment (6-mer frequency, TF over GST control) | 1.04 fold enrichment (6-mer frequency, TF over GST control) | 1.16 fold enrichment (6-mer frequency, TF over GST control) | 1.18 fold enrichment (6-mer frequency, TF over GST control) | 1.06 fold enrichment (6-mer frequency, TF over GST control) | 1.15 fold enrichment (6-mer frequency, TF over GST control)
AAGATA | 1.17 fold enrichment (6-mer frequency, TF over GST control) | 1.09 fold enrichment (6-mer frequency, TF over GST control) | 1.1 fold enrichment (6-mer frequency, TF over GST control) | 1.1 fold enrichment (6-mer frequency, TF over GST control) | 1.1 fold enrichment (6-mer frequency, TF over GST control) | 1.07 fold enrichment (6-mer frequency, TF over GST control) | 1.11 fold enrichment (6-mer frequency, TF over GST control) | 1.14 fold enrichment (6-mer frequency, TF over GST control)
GTACCT | 1.19 fold enrichment (6-mer frequency, TF over GST control) | 1.19 fold enrichment (6-mer frequency, TF over GST control) | 1.21 fold enrichment (6-mer frequency, TF over GST control) | 1.27 fold enrichment (6-mer frequency, TF over GST control) | 1.2 fold enrichment (6-mer frequency, TF over GST control) | 1.31 fold enrichment (6-mer frequency, TF over GST control) | 1.14 fold enrichment (6-mer frequency, TF over GST control) | 1.19 fold enrichment (6-mer frequency, TF over GST control)
ACTGCG | 1.26 fold enrichment (6-mer frequency, TF over GST control) | 1.26 fold enrichment (6-mer frequency, TF over GST control) | 1.35 fold enrichment (6-mer frequency, TF over GST control) | 1.24 fold enrichment (6-mer frequency, TF over GST control) | 1.21 fold enrichment (6-mer frequency, TF over GST control) | 1.25 fold enrichment (6-mer frequency, TF over GST control) | 1.25 fold enrichment (6-mer frequency, TF over GST control) | 1.18 fold enrichment (6-mer frequency, TF over GST control)
ACACTC | 1.06 fold enrichment (6-mer frequency, TF over GST control) | 1.08 fold enrichment (6-mer frequency, TF over GST control) | 1.14 fold enrichment (6-mer frequency, TF over GST control) | 1.02 fold enrichment (6-mer frequency, TF over GST control) | 1.07 fold enrichment (6-mer frequency, TF over GST control) | 1.05 fold enrichment (6-mer frequency, TF over GST control) | 1.16 fold enrichment (6-mer frequency, TF over GST control) | 1.11 fold enrichment (6-mer frequency, TF over GST control)
GTCCAT | 1.08 fold enrichment (6-mer frequency, TF over GST control) | 1.24 fold enrichment (6-mer frequency, TF over GST control) | 1.04 fold enrichment (6-mer frequency, TF over GST control) | 1.02 fold enrichment (6-mer frequency, TF over GST control) | 1.14 fold enrichment (6-mer frequency, TF over GST control) | 1.07 fold enrichment (6-mer frequency, TF over GST control) | 1.11 fold enrichment (6-mer frequency, TF over GST control) | 1.07 fold enrichment (6-mer frequency, TF over GST control)
TGCTTA | 1.1 fold enrichment (6-mer frequency, TF over GST control) | 1.09 fold enrichment (6-mer frequency, TF over GST control) | 1.1 fold enrichment (6-mer frequency, TF over GST control) | 1.18 fold enrichment (6-mer frequency, TF over GST control) | 1.12 fold enrichment (6-mer frequency, TF over GST control) | 1.03 fold enrichment (6-mer frequency, TF over GST control) | 1.18 fold enrichment (6-mer frequency, TF over GST control) | 1.1 fold enrichment (6-mer frequency, TF over GST control)
